# Reference: PubChem BioAssay (NCATS)
# Inconclusive results are not listed. A number with no mark means an inactive call. Active and inactive are the calls of the source. Calls come from the whole dose curve; as a rule, active = well fitted cell-killing curve with a large enough effect; inconclusive = small, poorly fitted or top-dose-only effect; inactive = flat fitted curve, though single readings scatter.
# Test: qHTS of pediatric cancer cell lines to identify multiple opportunities for drug repurposing: Confirmatory screen for SK-N-SH cells (AID 1347129);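 note: cells exposed to compound for 48 h before viability read; nearly all actives have a fitted effect of over 60% in size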
# Conditions: SK-N-SH neuroblastoma cell viability; series mostly up to 46.1 µM; activity change, negative = cytotoxic: at the top concentration
# Text: Drug repurposing or repositioning has been offered as a strategy for drug development in oncology programs. This approach has special potential for childhood cancers and other rare or orphan diseases, where the expected return on new drug development has been a disincentive to pharmaceuticals.
# In this project we exploit the poly-pharmacology of drugs to discover new indications via phenotypic screening of a panel of 19 well-characterized cell lines derived from solid tumors seen in children and adolescents. The goal is to identify approved drugs with previously unrecognized anticancer properties that has the potential to reveal new mechanisms and biological processes involved in carcinogenesis or drug resistance. We employed a titration-based paradigm (quantitative high-throughput screening or qHTS), where all compounds were tested at multiple concentrations for their effect on cell viability. Concentration-response curves (CRCs) were derived directly from the primary screen, and both potency and efficacy values were used to identify compounds with robust bioactivity profiles. We screened the NIH Chemical Genomics Center (NCGC) Pharmaceutical Collection (NPC) and Mechanism Interrogation Plate (MIPE) small molecule collections of approved and investigational compounds against these cell lines; and measured metabolically active cells after 48 hours of compound treatment as a proxy for cell viability.
# Assay Submitter: Nathalia J. Martinez, National Center for Advancing Translational Sciences, National Institutes of Health, Rockville, MD, USA; email: natalia.martinez@nih.gov
# [1] Shen, M et al. Quantitative high-throughput phenotypic screening of pediatric cancer cell lines identifies multiple opportunities for drug repurposing. Oncotarget 2017 Dec 19;9(4):4758-4772. PMID 29435139.
# The cells were obtained from University of North Carolina (UNC), Pediatric Preclinical Testing Program (PPT), and Coriell Institute (CI).
# qHTS cell viability assay:
# Cells were assayed in growth media at a density of 500-1,000 cells/well. Five microliters of cells were dispensed into 1,536-well, white, solid-bottom, TC-treated plates (Greiner Bio One) using a multidrop dispenser and incubated at 37 degrees C, 5% CO2, under a humidified atmosphere for 5 hours. Twenty-three nanoliters of compounds and controls (neutral control DMSO or positive control bortezomib at final concentration of 2.3 µM) were subsequently transferred by Kalypsys pintool. For primary screens, the MIPE collection was tested at 11-point dilutions (final concentrations range from 0.78 nM to 46 µM) and the NPC collection at 8-point dilutions (final concentrations range from 0.59 nM to 46 µM). Compounds tested in follow-up screens were assayed at 11-point dilutions. Cells were incubated for 48 hours, followed by addition of 3 µL of CellTiter-Glo (Promega). After a 15 min incubation at room temperature, samples were analyzed for luminescence intensity using a ViewLux High-throughput CCD imager equipped with clear filters.
# Potency is the fitted concentration of half-maximal effect.
SMILES,Potency,"activity change, negative = cytotoxic"
O=C(Nc1ccc([N+](=O)[O-])cc1Cl)c1cc(Cl)ccc1O,3.23 µM (active),–
Clc1ccc2nsnc2c1NC1=NCCN1,–,-0.721%
CCC1(c2ccccc2)C(=O)NCNC1=O,–,2.83%
CC[C@@]1(O)C(=O)OCc2c1cc1n(c2=O)Cc2cc3c(CN(C)C)c(O)ccc3nc2-1,6.62 µM (active),–
CCCCc1oc2ccccc2c1C(=O)c1cc(I)c(OCCN(CC)CC)c(I)c1,56.2 µM (active),–
CC(C)NCC(O)c1ccc(O)c(O)c1 (stereo unspecified),–,-18.1%
CN1CCN(CCCN2c3ccccc3Sc3ccc(Cl)cc32)CC1,20.9 µM (active),–
CN(Cc1cnc2nc(N)nc(N)c2n1)c1ccc(C(=O)N[C@@H](CCC(=O)O)C(=O)O)cc1,–,-6.69%
CS(=O)(=O)CCNCc1ccc(-c2ccc3ncnc(Nc4ccc(OCc5cccc(F)c5)c(Cl)c4)c3c2)o1,23.5 µM (active),–
NC12CC3CC(CC(C3)C1)C2,–,3.14%
CC(C)Cc1ccc(C(C)C(=O)O)cc1 (stereo unspecified),–,-7.93%
Clc1ccc(C(c2ccccc2Cl)C(Cl)Cl)cc1 (stereo unspecified),–,3.87%
CC(C)C(=O)Nc1ccc([N+](=O)[O-])c(C(F)(F)F)c1,–,-6.9%
O=C1c2c(O)ccc(O)c2C(=O)c2c(NCCNCCO)ccc(NCCNCCO)c21,0.526 µM (active),–
CC(CCc1ccc(O)cc1)NCCc1ccc(O)c(O)c1 (stereo unspecified),–,-1.53%
COc1cc2c(c(OC)c1OC)-c1ccc(OC)c(=O)cc1[C@@H](NC(C)=O)CC2,–,10.8% [at 369 µM]
